# Test results reported in PubChem BioAssay (NCATS).
# Values without a mark were called inactive. Results filed as inconclusive are left out. Calls of active or inactive are those of the source. Unless noted, the call rests on the fitted dose curve; in most records, active means well fitted curve in either direction with a large enough effect (not every such curve was filed as active); inconclusive means small, poorly fitted or top-dose-only effect, or another doubt; inactive means flat fitted curve, though single readings scatter.
# Experiments:
# [1] = AP1 Signaling Pathway (AID 357); settings: ME-180 AP-1-bla reporter, EGF-induced, beta-lactamase ratio, 5 h; at 17.2 µM (top of the series) unless noted;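 further: ME-180 reporter cells stimulated with EGF at its EC50 level; on the % scale 0 is the no-effect control and ±100 the full control effect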
# Outline: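 Cells are seeded overnight, exposed to compound titrations and an EC50 level of EGF for 5 hours at 37 °C, then loaded with CCF4 dye for 2.5 hours. Beta-lactamase activity under the AP-1 element is read as a blue/green ratio.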
# [2] = NFAT Signaling Pathway (AID 444); settings: Jurkat NFAT-bla M1, carbachol, beta-lactamase ratio, 5 h; at 17.2 µM (top of the series) unless noted;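 further: carbachol stimulus at about its EC50 of 1 µM final; on the % scale 0 is the no-effect control and ±100 the full control effect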
# Outline: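 Jurkat cells carrying an NFAT-driven β-lactamase reporter and co-transfected muscarinic M1 receptor were treated with compound plus carbachol (1 uM final, an EC50 level) for 5 h at 37 °C. CCF4 loading followed for 1 h at RT; 460/530 nm ratio gave %activity.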
# [3] = Stat Signaling Pathway (AID 446); settings: ME-180 (cervical carcinoma) SIE beta-lactamase reporter, IL-6 stimulated, 5 h; at 17.2 µM (top of the series) unless noted;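 further: ME-180 cervical cancer cells given 40 pM IL-6 alongside compound; SIE-controlled beta-lactamase reporter measured as 460/530 nm FRET emission ratio; on the % scale 0 is the no-effect control and ±100 the full control effect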
# Outline: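 Normalization used AC90 stimulation (300 pM IL-6) and AC90 inhibition (125 nM pan-JAK inhibitor at 40 pM IL-6). The underlying signal is SIE-driven beta-lactamase in ME-180 cells after 5 h IL-6 exposure with compound.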
# [4] = molecular target: Glucocorticoid receptor (Homo sapiens) (UniProt P04150); assay: GR-GFP Redistribution (AID 450;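 active means compounds whose dose series gives a full or clear partial fitted curve of increased nuclear translocation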; further: potency means the concentration at half of the fitted maximal effect)
# [5] = molecular target: Glucocorticoid receptor (Homo sapiens) (UniProt P04150); assay: GR-EFC Redistribution (AID 451; calls by dose curve; further: potency means the concentration at half of the fitted maximal effect); settings: CHO-K1 GR-EFC translocation, beta-gal luminescence, 2 h
# Outline: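 CHO-K1 cells stably expressing nuclear-localized β-gal enzyme acceptor and GR fused C-terminally to the enzyme donor fragment; ligand-driven nuclear translocation restores β-gal by complementation. Compounds titrated up to 46 uM final, 2 h at 37 °C; luminescence read.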
# [6] = molecular target: Mitogen-activated protein kinase 10 (Mus musculus) (UniProt Q61831); assay: JNK3 AlphaScreen Assay (AID 530);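 further: kinase came from lysate of stimulated human HepG2 cells; signal reports phosphorylation of biotinylated GST-cJun 1-79 at Ser73 with 10 µM ATP; on the % scale 0 is the no-effect control and ±100 the full control effect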
# Outline: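 Phosphorylation of biotinylated GST-cJun(1-79) at Ser73 is measured by AlphaScreen proximity luminescence. Enzyme is JNK3 in HepG2 lysates activated with interleukin-1beta and tumor necrosis factor alpha; ATP is 10 uM final.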
# [7] = molecular target: 3',5'-cyclic-AMP phosphodiesterase 4B (Homo sapiens) (UniProt Q07343); assay: qHTS Assay for Inhibitors of PDE-IV (AID 607; active means well fitted activation curve with a large enough effect in the main read-out, with a control signal flat, not every such curve was filed as active; further: % of control where 0% means no effect)
# Outline: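 HEK293 ACTOne cells with CNG channel (1000/well), endogenous PDE4; membrane potential dye, compounds up to 22.9 uM final. Fluorescence Ex 535/Em 590; RO 20-1724 (100 uM final) as reference.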
# [8] = qHTS Assay for Identification of Small Molecule Agonists for Thrombopoietin (TPO) Signaling Pathway (AID 917; active means well fitted curve in the direction sought with a large enough effect; an effect the other way counts as inactive or inconclusive; further: on the % scale 0 is the no-effect control and ±100 the full control effect)
# Outline: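 Ba/F3 (mouse) + hTPO receptor + GpIIb-promoter luciferase; IL-3 withdrawn overnight; compound + 26 pM TPO (EC50), 24 hrs, 37 C, 5% CO2; Steadylite luminescence, 10 min RT.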
# [9] = molecular target: Muscarinic acetylcholine receptor M1 (Rattus norvegicus) (UniProt P08482); assay: qHTS Assay for Antagonists of Acetylcholine Muscarinic M1 Receptor: Kinetic Measurement of Intracellular Calcium Response (AID 943; active means well fitted curve in the direction sought with a large enough effect; an effect the other way counts as inactive or inconclusive;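 further: Fluo-4 calcium signal as peak divided by basal fluorescence over 4 min; nearly all actives have a fitted effect of over 75% in size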)
# Outline: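 Antagonism is measured as inhibition of the carbachol-evoked calcium rise in CHO cells transfected with rat M1. Cells are dye-loaded, exposed to compound for 10 min, then stimulated with 100 nM carbachol (EC80).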
# [10] = molecular target: Pyruvate kinase (Leishmania mexicana) (UniProt Q27686); assay: qHTS Validation Assay for Inhibitors of Leishmania Mexicana Pyruvate Kinase (AID 945; active means well fitted curve in the direction sought with a large enough effect; an effect the other way counts as inactive or inconclusive;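 further: 0% = DMSO only neutral control wells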)
# Outline: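 Mutant LmPYK (E451W), 0.2 nM, plus 0.5 mM PEP and 0.1 mM ADP in 50 mM imidazole pH 7.2 containing 0.01% Tween 20 and 0.05% BSA. Incubated 1 h at room temperature; luminescence via PKLight, normalized to DMSO.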
# [11] = molecular target: Pyruvate kinase PKM (Homo sapiens) (UniProt P14618); assay: qHTS Assay for Activators of Human Muscle Pyruvate Kinase (AID 954; active means well fitted curve in the direction sought with a large enough effect, not every such curve was filed as active;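 further: 0% = uninhibited enzyme and -100% = no enzyme or full thiadiazolimine inhibition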)
# Outline: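 Compound pinned into substrate mix (0.5 mM PEP, 0.1 mM ADP), then 0.1 nM PKM2 added; 1 h, RT. Stop/detection luciferase reagent added, luminescence read. Normalized to no-inhibition and no-enzyme or reference-inhibitor controls.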
# [12] = molecular target: Alpha-galactosidase A (Homo sapiens) (UniProt P06280); assay: Counterscreen for Glucocerebrosidase Inhibitors: qHTS Assay for Human alpha-Galactosidase at pH 4.5 (AID 992; active means well fitted curve in the direction sought with a large enough effect; an effect the other way counts as inactive or inconclusive; further: 0% is about no effect)
# Outline: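 Steps: enzyme (2 nM final), then compound across 0.7 nM to 77 uM, then 80 uM fluorogenic galactopyranoside substrate; incubate 20 min at room temperature; quench at pH 10; measure fluorescence at 365/440 nm.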
# [13] = qHTS Assay for Identification of Small Molecule Antagonists for NFkB Signaling Pathway (AID 895; active means well fitted inhibition curve with a large enough effect in the signal ratio, with a control signal flat, not every such curve was filed as active; the % refers to the signal ratio; further: potency means the concentration at half of the fitted maximal effect)
# Outline: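 NFkB-bla ME-180 cervical carcinoma cells with beta-lactamase reporter under NFkB response element; compounds added, then TNF alpha at 10 pM final (EC50), 5 h at 37 C. LiveBLAzer substrate 2 h, room temperature; emission 460/530 nm at 405 nm excitation.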
# [14] = molecular target: Guanine nucleotide-binding protein G(i) subunit alpha-1 (Homo sapiens) (UniProt P63096); assay: qHTS Assay for Inhibitors of RGS12 GoLoco Motif Activity (Green Fluorophore) (AID 879; active means well fitted curve in the direction sought with a large enough effect; an effect the other way counts as inactive or inconclusive;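 further: 0% = labeled peptide with Gαi1 and full inhibition = labeled peptide alone without protein; negative values mean loss of peptide binding seen as reduced polarization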)
# Outline: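 A drop in FITC polarization marked displacement of the FITC-tagged RGS12 GoLoco peptide (10 nM) from Gαi1 (50 nM). Compounds were incubated 10 min at room temperature in Tris pH 7.5 buffer containing 150 mM NaCl, 0.1 mM GDP and 0.05% NP40; unlabeled peptide titration served as control.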
# [15] = molecular target: alpha-glucosidase (Oryza sativa, rice) (UniProt Q653V4); assay: Counterscreen for Glucocerebrosidase Inhibitors: qHTS Assay for Rice alpha-Glucosidase at pH 5.0 (AID 997; active means well fitted curve in the direction sought with a large enough effect; an effect the other way counts as inactive or inconclusive;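 further: 0% = full activity with enzyme and -100% = basal without enzyme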)
# Outline: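 Endpoint fluorogenic assay at pH 5.0: compounds (0.7 nM to 77 uM) titrated against 4 nM rice enzyme and 400 uM 4-MU-alpha-glucoside for 20 min at room temperature; NaOH/glycine stop, read ex 365/em 440 nm, Hill-fitted AC50.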
# [16] = molecular target: Cytochrome P450 3A4 (Homo sapiens) (UniProt P08684); assay: qHTS Assay for Activators of Cytochrome P450 3A4 (AID 885; active means well fitted curve in the direction sought with a large enough effect; an effect the other way counts as inactive or inconclusive; further: nearly all actives have a fitted effect of over 65% in size)
# Outline: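 Human CYP3A4 dealkylates Luciferin-PPXE to luciferin, which luciferase detection converts to light. Substrate was at its KM (25uM), buffer 200mM KPO4, reaction 60 min at RT.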
# Sequence of Glucocorticoid receptor (Homo sapiens) (P04150 whole entry, looked up, the tested form may be a part): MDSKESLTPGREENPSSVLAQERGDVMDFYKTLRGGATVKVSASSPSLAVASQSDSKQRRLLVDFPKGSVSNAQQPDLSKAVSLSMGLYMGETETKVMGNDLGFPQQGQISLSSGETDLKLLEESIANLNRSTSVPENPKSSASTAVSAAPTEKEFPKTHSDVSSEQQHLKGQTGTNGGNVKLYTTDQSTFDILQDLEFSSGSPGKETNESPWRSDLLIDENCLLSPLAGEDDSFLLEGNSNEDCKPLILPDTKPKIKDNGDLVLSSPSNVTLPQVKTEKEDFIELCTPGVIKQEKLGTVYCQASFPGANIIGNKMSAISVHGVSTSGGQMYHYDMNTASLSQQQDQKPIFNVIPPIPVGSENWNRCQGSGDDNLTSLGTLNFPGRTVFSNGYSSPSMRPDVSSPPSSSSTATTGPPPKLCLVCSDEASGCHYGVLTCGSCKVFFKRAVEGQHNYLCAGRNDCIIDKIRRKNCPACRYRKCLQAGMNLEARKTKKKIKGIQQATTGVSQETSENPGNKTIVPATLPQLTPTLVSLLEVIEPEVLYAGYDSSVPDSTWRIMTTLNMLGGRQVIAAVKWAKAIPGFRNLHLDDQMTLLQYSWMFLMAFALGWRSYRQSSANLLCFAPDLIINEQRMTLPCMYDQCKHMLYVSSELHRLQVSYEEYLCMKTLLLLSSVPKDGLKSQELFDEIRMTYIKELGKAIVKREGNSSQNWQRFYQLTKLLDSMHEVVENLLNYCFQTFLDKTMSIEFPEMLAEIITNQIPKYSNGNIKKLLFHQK
# Sequence of 3',5'-cyclic-AMP phosphodiesterase 4B (Homo sapiens) (Q07343 whole entry, looked up): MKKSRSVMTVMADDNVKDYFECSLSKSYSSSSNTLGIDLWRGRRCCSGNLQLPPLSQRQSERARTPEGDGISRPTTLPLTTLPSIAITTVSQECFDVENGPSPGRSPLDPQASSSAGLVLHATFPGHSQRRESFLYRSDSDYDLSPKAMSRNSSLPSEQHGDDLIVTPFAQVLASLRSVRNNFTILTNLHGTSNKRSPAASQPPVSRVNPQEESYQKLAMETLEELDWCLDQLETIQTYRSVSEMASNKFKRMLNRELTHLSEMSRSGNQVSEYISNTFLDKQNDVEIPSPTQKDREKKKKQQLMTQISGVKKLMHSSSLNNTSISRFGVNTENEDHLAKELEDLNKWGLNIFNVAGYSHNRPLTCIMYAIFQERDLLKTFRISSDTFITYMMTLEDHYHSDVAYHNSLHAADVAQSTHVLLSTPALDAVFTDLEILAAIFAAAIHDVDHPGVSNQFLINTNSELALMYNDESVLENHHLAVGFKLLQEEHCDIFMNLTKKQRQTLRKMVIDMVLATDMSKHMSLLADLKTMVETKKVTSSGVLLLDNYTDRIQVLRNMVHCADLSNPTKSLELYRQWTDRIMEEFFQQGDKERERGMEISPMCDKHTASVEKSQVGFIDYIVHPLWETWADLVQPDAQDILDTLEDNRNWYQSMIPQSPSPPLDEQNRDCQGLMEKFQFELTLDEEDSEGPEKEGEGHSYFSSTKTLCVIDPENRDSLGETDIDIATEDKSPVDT
# Sequence of Pyruvate kinase PKM (Homo sapiens) (P14618 whole entry, looked up): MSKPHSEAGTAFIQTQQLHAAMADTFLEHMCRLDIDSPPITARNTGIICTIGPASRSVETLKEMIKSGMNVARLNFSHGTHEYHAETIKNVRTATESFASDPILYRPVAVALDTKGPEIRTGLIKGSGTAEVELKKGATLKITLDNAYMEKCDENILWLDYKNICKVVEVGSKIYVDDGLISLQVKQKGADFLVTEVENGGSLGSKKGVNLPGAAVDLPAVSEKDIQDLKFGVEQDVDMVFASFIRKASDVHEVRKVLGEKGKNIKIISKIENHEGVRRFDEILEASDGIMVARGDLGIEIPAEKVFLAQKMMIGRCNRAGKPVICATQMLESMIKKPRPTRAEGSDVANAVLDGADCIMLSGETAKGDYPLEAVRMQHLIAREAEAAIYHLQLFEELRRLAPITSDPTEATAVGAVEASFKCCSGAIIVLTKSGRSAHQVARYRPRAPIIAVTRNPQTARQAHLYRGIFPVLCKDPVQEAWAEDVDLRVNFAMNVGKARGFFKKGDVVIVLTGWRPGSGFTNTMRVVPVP
# Sequence of Alpha-galactosidase A (Homo sapiens) (P06280 whole entry, looked up): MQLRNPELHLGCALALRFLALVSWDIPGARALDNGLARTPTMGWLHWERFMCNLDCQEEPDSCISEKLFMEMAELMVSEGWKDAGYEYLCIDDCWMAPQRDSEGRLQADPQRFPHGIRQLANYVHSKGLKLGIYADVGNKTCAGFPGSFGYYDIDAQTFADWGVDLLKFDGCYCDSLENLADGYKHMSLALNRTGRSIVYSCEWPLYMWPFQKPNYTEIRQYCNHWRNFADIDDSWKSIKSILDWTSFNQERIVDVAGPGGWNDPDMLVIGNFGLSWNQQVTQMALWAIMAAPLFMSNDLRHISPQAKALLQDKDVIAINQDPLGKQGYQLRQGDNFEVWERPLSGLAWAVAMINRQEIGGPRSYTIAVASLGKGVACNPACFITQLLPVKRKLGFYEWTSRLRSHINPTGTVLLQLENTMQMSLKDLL
# Sequence of Pyruvate kinase (Leishmania mexicana) (Q27686 2-499 E452W): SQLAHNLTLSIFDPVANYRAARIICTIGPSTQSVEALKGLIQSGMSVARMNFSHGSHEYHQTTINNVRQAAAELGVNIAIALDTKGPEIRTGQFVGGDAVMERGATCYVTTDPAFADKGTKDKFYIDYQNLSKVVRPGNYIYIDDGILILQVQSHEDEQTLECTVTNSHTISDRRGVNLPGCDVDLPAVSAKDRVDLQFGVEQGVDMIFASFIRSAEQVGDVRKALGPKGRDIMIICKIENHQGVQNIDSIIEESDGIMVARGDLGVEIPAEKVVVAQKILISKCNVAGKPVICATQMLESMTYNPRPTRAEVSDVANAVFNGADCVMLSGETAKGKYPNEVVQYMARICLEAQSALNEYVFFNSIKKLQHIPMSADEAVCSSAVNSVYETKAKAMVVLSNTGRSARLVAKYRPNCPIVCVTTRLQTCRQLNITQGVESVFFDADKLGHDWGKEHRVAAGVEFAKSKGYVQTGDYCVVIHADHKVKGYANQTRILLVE
# Sequence of Muscarinic acetylcholine receptor M1 (Rattus norvegicus) (P08482 whole entry, looked up): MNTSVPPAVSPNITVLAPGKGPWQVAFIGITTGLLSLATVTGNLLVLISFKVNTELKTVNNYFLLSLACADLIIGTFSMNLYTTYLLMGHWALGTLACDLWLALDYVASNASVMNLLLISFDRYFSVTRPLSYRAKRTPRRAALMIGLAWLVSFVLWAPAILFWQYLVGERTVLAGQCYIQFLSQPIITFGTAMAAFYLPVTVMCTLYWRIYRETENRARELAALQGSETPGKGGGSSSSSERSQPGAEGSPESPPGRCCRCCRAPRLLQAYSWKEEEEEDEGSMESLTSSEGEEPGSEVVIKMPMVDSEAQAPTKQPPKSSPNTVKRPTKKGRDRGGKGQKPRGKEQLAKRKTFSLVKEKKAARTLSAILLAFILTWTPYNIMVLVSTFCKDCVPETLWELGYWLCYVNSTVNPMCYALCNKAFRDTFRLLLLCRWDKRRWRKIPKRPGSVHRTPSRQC
# Sequence of Guanine nucleotide-binding protein G(i) subunit alpha-1 (Homo sapiens) (P63096 whole entry, looked up): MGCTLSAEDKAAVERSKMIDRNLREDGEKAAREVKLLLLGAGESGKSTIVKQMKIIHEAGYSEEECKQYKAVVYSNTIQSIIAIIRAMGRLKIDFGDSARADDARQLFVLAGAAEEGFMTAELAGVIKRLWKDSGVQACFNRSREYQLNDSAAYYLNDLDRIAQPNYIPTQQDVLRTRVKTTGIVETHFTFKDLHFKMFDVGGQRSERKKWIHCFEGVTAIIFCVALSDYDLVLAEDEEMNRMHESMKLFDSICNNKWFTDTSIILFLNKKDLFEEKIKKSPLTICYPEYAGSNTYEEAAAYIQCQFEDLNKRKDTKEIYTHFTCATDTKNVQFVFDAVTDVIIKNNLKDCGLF
# Sequence of Cytochrome P450 3A4 (Homo sapiens) (P08684 whole entry, looked up): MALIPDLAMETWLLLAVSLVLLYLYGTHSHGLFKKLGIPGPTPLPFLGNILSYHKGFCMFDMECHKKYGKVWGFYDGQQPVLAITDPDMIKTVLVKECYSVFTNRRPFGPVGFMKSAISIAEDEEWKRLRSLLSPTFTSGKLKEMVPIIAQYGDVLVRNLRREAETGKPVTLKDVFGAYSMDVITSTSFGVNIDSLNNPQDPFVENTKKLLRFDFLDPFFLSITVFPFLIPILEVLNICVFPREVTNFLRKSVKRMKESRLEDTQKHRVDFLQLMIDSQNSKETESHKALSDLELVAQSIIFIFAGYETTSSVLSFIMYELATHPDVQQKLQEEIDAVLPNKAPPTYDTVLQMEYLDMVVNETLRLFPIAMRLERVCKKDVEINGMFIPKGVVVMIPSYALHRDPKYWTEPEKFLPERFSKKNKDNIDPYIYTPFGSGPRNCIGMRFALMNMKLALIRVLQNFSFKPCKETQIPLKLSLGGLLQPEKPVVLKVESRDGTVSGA
smiles,measurement,setting,value
CN1C[C@H](C(=O)N[C@]2(C)O[C@]3(O)[C@H]4CCCN4C(=O)[C@H](Cc4ccccc4)N3C2=O)C[C@H]2c3cccc4[nH]cc(c34)C[C@@H]21,"activity change, negative = inhibition",[1],1.56%
same,"activity change, negative = inhibition",[2],-6.21%
same,"activity, negative = inhibition",[3],-7.06%
same,Potency,[4],> 20.6 µM
same,Potency,[5],> 20.6 µM
same,Potency,[6],inactive
same,Potency,[7],inactive
O=C(O)c1cc2sccc2s1,"activity change, negative = inhibition",[1],-0.721%
same,"activity change, negative = inhibition",[2],-6.24%
same,"activity, negative = inhibition",[3],2.27%
same,Potency,[4],> 20.6 µM
O=C(O)C[C@@H]1CCCc2ccccc2[C@H]1O,"activity change, negative = inhibition",[1],1.66% [at 38 µM]
same,"activity change, negative = inhibition",[2],2.27% [at 38 µM]
same,"activity, negative = inhibition",[3],-11.9% [at 38 µM]
same,Potency,[4],> 46 µM
same,Potency,[5],> 46 µM
same,Potency,[6],inactive
same,Potency,[7],inactive
same,Potency,[8],inactive
same,Potency,[9],inactive
same,Potency,[10],inactive
same,outcome,[11],inactive
same,outcome,[12],inactive
O=C(NCCCN1CCOCC1)C1(c2ccccc2)CCOCC1,"activity change, negative = inhibition",[1],3.71%
same,"activity change, negative = inhibition",[2],-0.629%
same,"activity, negative = inhibition",[3],5.62%
same,Potency,[4],> 20.6 µM
Cc1cc(N2CCCCC2)nc2ccc(Cc3ccc4nc(N5CCCCC5)cc(C)c4c3)cc12,"activity change, negative = inhibition",[1],-0.0465% [at 7.69 µM]
same,"activity change, negative = inhibition",[2],-1.68% [at 7.69 µM]
same,"activity, negative = inhibition",[3],8.27% [at 7.69 µM]
same,Potency,[4],> 46 µM
same,Potency,[5],> 9.22 µM
same,"activity change, negative = inhibition",[6],13.5% [at 11.4 µM]
N[C@H](Cc1cccc(-c2ccccc2CP(=O)(O)O)c1)C(=O)O,"activity change, negative = inhibition",[1],8.92% [at 38 µM]
same,"activity change, negative = inhibition",[2],12.7% [at 38 µM]
same,"activity, negative = inhibition",[3],1.71% [at 38 µM]
same,Potency,[4],> 46 µM
same,Potency,[5],> 46 µM
same,Potency,[6],inactive
same,Potency,[7],inactive
same,Potency,[13],inactive
same,Potency,[8],inactive
same,Potency,[10],inactive
same,outcome,[11],inactive
same,outcome,[12],inactive
O=S(CCc1ccncc1)Cc1ccccc1 (stereo not given),"activity change, negative = inhibition",[1],9.28%
same,"activity change, negative = inhibition",[2],26%
same,"activity, negative = inhibition",[3],2.34%
same,Potency,[4],> 20.6 µM
COc1cccc(OC)c1OCCNC[C@@H]1CSc2ccccc2O1,"activity change, negative = inhibition",[1],18% [at 38 µM]
same,"activity change, negative = inhibition",[2],-12.7% [at 38 µM]
same,"activity, negative = inhibition",[3],-23.8% [at 38 µM]
same,Potency,[4],> 46 µM
same,Potency,[5],> 46 µM
same,Potency,[6],inactive
same,Potency,[7],inactive
same,outcome,[14],inactive
same,Potency,[13],inactive
same,Potency,[8],inactive
same,Potency,[10],inactive
same,outcome,[11],inactive
same,outcome,[12],inactive
same,outcome,[15],inactive
CCc1nc2n[nH]c(N)c2c2c1CSC(C)(C)C2,"activity change, negative = inhibition",[1],1.67%
same,"activity change, negative = inhibition",[2],14.6%
same,"activity, negative = inhibition",[3],-13.2%
same,Potency,[4],> 20.6 µM
Nc1cc(S(N)(=O)=O)ccc1SSc1ccc(S(N)(=O)=O)cc1N,"activity change, negative = inhibition",[1],19.2% [at 7.69 µM]
same,"activity change, negative = inhibition",[2],-0.508% [at 7.69 µM]
same,"activity, negative = inhibition",[3],-1.82% [at 7.69 µM]
same,Potency,[4],> 46 µM
same,Potency,[5],> 9.22 µM
same,"activity change, negative = inhibition",[6],-4.44% [at 11.4 µM]
same,Potency,[7],inactive
Nc1ncn([C@@H]2O[C@@H](CO)[C@@H](O)[C@H]2O)c(=O)n1,"activity change, negative = inhibition",[1],-29.6% [at 38 µM]
same,"activity change, negative = inhibition",[2],-6.36% [at 38 µM]
same,"activity, negative = inhibition",[3],2.98% [at 38 µM]
same,Potency,[4],> 46 µM
same,Potency,[5],> 46 µM
same,Potency,[6],inactive
same,Potency,[7],inactive
O=C(C[N+]12CN3CN(CN(C3)C1)C2)c1ccc(-c2ccccc2)cc1,"activity change, negative = inhibition",[1],8.23% [at 7.69 µM]
same,"activity change, negative = inhibition",[2],-2.51% [at 7.69 µM]
same,"activity, negative = inhibition",[3],0.439% [at 7.69 µM]
same,Potency,[4],> 46 µM
same,Potency,[5],> 9.22 µM
same,"activity change, negative = inhibition",[6],-2.86% [at 11.4 µM]
same,Potency,[7],inactive
same,"activity change, positive = activation",[16],-51.5% [at 11.4 µM]
C/C(=N\O)C1(C)N(O)C(C)(C)C(c2ccco2)=[N+]1[O-] (stereo not given),"activity change, negative = inhibition",[1],5.37%
same,"activity change, negative = inhibition",[2],9.27%
same,"activity, negative = inhibition",[3],1.33%
same,Potency,[4],> 20.6 µM
O=C(NCCC1=CCCCC1)c1ccc(=O)oc1,"activity change, negative = inhibition",[1],-16%
same,"activity change, negative = inhibition",[2],-4.94%
same,"activity, negative = inhibition",[3],7.23%
same,Potency,[4],> 20.6 µM
CCCCC[C@H](O)CCCC(=O)O,"activity change, negative = inhibition",[1],-0.599% [at 38 µM]
same,"activity change, negative = inhibition",[2],-3.23% [at 38 µM]
same,"activity, negative = inhibition",[3],-28.6% [at 38 µM]
same,Potency,[4],> 46 µM
same,Potency,[5],> 46 µM
same,Potency,[6],inactive
same,Potency,[7],inactive
same,Potency,[13],5.01 µM (active)
same,Potency,[8],inactive
same,Potency,[9],inactive
same,Potency,[10],inactive
same,outcome,[11],inactive
same,outcome,[12],inactive
same,outcome,[15],inactive
Nc1nc(NC(=O)Cc2ccccc2)nn1-c1ccccc1,"activity change, negative = inhibition",[1],5.76%
same,"activity change, negative = inhibition",[2],9.17%
same,"activity, negative = inhibition",[3],4.24%
same,Potency,[4],> 20.6 µM
